# Test results from PubChem BioAssay (Tox21).
# Inconclusive results are not listed. Where a call stands in place of a potency, no number is given. Unmarked numbers belong to inactive results. The source made the active and inactive calls. Unless noted, calls follow the shape of the full dose curve.
# Assay: qHTS assay for small molecule agonists of the antioxidant response element (ARE) signaling pathway (AID 743202; active = well fitted activation curve with a large enough effect in the signal ratio in the repeat runs, not every such curve was filed as active; the % refers to the signal ratio)
# Settings: HepG2 ARE-bla reporter, beta-lactamase FRET, 16 h; series mostly up to 73.3 µM
# In short: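 Following a 16 h, 37 C exposure of reporter HepG2 cells (ARE-driven beta-lactamase, 2,000 cells/well) to compounds, FRET substrate was applied for 2 h at room temperature and fluorescence intensity recorded.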
Structure (SMILES),Potency,activation
O=C(O)/C=C(\CC(=O)O)C(=O)O,inactive,
CC(=O)c1ccc2ccc3ccccc3c2c1,inactive,
Cc1ccc(S(=O)(=O)NC(=O)NN2CC3CCCC3C2)cc1 (stereo not drawn),inactive,
O=C1CC2(CCCC2)CC(=O)N1CCNCC1COc2ccccc2O1 (stereo not drawn),inactive,
CC(C)(C)NCC(O)COc1cccc2c1CCC(=O)N2 (stereo not drawn),inactive,
CCCCCCCCS(=O)(=O)O,inactive,
Clc1cc(Cl)c(Cl)c(Cl)c1Cl,inactive,
Cc1cc(C)c(C)c(C)c1,inactive,
CC1(C)C(=O)C(C)(C)C1=O,inactive,
Cc1ccc(Br)cc1,inactive,
CSC(=O)c1cccc2nnsc12,inactive,
CC(=O)OC1CCC(C(C)(C)C)CC1 (stereo not drawn),inactive,
CC/C=C\CCOC(=O)c1ccccc1,inactive,
O=C(O)P(=O)(O)O,inactive,
COc1cnc(NS(=O)(=O)c2ccc(N)cc2)nc1,inactive,
CC[C@@]1(c2ccccc2)NC(=O)N(C)C1=O,inactive,
Cc1cc(O)c(Cl)cc1C,inactive,
C[C@@H]1CC[C@@]2(OC1)O[C@H]1C[C@H]3[C@@H]4CC[C@H]5C[C@@H](O)CC[C@]5(C)[C@H]4CC(=O)[C@]3(C)[C@H]1[C@@H]2C,,5.01% [at 8.36 µM]
CC(=O)OC/C=C(/C)CCC=C(C)C,inactive,
CCCCN1C(=O)c2ccccc2C1=O,inactive,
CCC(C)(C)C,inactive,

# Assay: qHTS assay for small molecule agonists of the antioxidant response element (ARE) signaling pathway - cell viability counter screen (AID 743203); also: nearly all actives have a fitted effect of over 55% in size
# Settings: ARE-bla HepG2 viability, CellTiter-Glo luminescence, 16 h; series mostly up to 73.3 µM
# In short: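 ATP content via CellTiter-Glo luminescence served as the viability measure. Cells: ARE-bla HepG2, 2,000 per well. Exposure: 16 hrs, 37C/5% CO2.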
Structure (SMILES),outcome,"viability change, negative = cytotoxic"
CCOc1ccccc1OCCN[C@H](C)Cc1ccc(OC)c(S(N)(=O)=O)c1,inactive,
CC(CN1CC(=O)NC(=O)C1)N1CC(=O)NC(=O)C1 (stereo not drawn),inactive,
C=COCCCCO,inactive,
O=C(O)/C=C(\CC(=O)O)C(=O)O,inactive,
CC(=O)c1ccc2ccc3ccccc3c2c1,inactive,
CCC(C)SSC(C)CC (stereo not drawn),inactive,
Cc1ccc(S(=O)(=O)NC(=O)NN2CC3CCCC3C2)cc1 (stereo not drawn),inactive,
O=C1CC2(CCCC2)CC(=O)N1CCNCC1COc2ccccc2O1 (stereo not drawn),inactive,
CNCCc1ccccn1,inactive,
CC[N+](C)(CC)CC,inactive,
CC(C)(C)NCC(O)COc1cccc2c1CCC(=O)N2 (stereo not drawn),inactive,
c1coc(Cn2cccc2)c1,inactive,
CCCCCCCCS(=O)(=O)O,inactive,
C/C(=N\O)c1ccc(OCC(=O)N2CCCCC2)cc1,inactive,
Clc1cc(Cl)c(Cl)c(Cl)c1Cl,inactive,
Cc1cc(C)c(C)c(C)c1,inactive,
CC1(C)C(=O)C(C)(C)C1=O,inactive,
Cc1ccc(Br)cc1,inactive,
C=CCCCCCCCCOC(C)=O,inactive,

Structure (SMILES),outcome,"viability change, negative = cytotoxic"
CSC(=O)c1cccc2nnsc12,inactive,
CN(C)c1ccncc1,inactive,
C=CCN(CC=C)CC=C,inactive,
CC(C)(O)CCCC1=CCC(C=O)CC1 (stereo not drawn),inactive,
CC(=O)OC1CCC(C(C)(C)C)CC1 (stereo not drawn),inactive,
CC/C=C\CCOC(=O)c1ccccc1,inactive,
O=C(O)P(=O)(O)O,inactive,
COc1cnc(NS(=O)(=O)c2ccc(N)cc2)nc1,inactive,
CCCCCCCCCCCCCCCCN(C)C,,8.57% [at 8.36 µM]
CC[C@@]1(c2ccccc2)NC(=O)N(C)C1=O,inactive,
Cc1cc(O)c(Cl)cc1C,inactive,
C[C@@H]1CC[C@@]2(OC1)O[C@H]1C[C@H]3[C@@H]4CC[C@H]5C[C@@H](O)CC[C@]5(C)[C@H]4CC(=O)[C@]3(C)[C@H]1[C@@H]2C,,3.19% [at 8.36 µM]
NS(=O)(=O)c1cc2c(cc1C(F)(F)F)NCNS2(=O)=O,inactive,
CCN(CC)CC,inactive,
COc1ccc2cc(CCC(C)=O)ccc2c1,inactive,
CC(=O)OC/C=C(/C)CCC=C(C)C,inactive,
CCCCN1C(=O)c2ccccc2C1=O,inactive,
CCC(C)(C)C,inactive,
Cc1ccc2ccccc2n1,inactive,

# Assay: qHTS assay for small molecule activators of the heat shock response signaling pathway - cell viability counter screen (AID 743209; active = well fitted cell-killing curve with a large enough effect in the repeat runs; also: nearly all actives have a fitted effect of over 50% in size)
# Settings: HSE-bla HeLa viability, CellTiter-Glo luminescence, 5 h; series mostly up to 62.6 µM
# In short: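 Compounds dissolved in DMSO were added to overnight-plated HSE-bla HeLa cells and left 5 h at 37 C. Cell viability was quantified by luminescence using CellTiter-Glo.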
Structure (SMILES),Potency,"activity change, negative = cytotoxicity"
C=COCCCCO,inactive,
CC(=O)c1ccc2ccc3ccccc3c2c1,inactive,
Cc1ccc(S(=O)(=O)NC(=O)NN2CC3CCCC3C2)cc1 (stereo not drawn),inactive,
O=C1CC2(CCCC2)CC(=O)N1CCNCC1COc2ccccc2O1 (stereo not drawn),inactive,
CNCCc1ccccn1,inactive,
CC[N+](C)(CC)CC,inactive,
CC(C)(C)NCC(O)COc1cccc2c1CCC(=O)N2 (stereo not drawn),inactive,
CCCCCCCCS(=O)(=O)O,inactive,
C/C(=N\O)c1ccc(OCC(=O)N2CCCCC2)cc1,inactive,
Clc1cc(Cl)c(Cl)c(Cl)c1Cl,inactive,
CC1(C)C(=O)C(C)(C)C1=O,inactive,
Cc1ccc(Br)cc1,inactive,
C=CCCCCCCCCOC(C)=O,inactive,
CSC(=O)c1cccc2nnsc12,inactive,
CN(C)c1ccncc1,inactive,
C=CCN(CC=C)CC=C,inactive,
CC(C)(O)CCCC1=CCC(C=O)CC1 (stereo not drawn),inactive,
CC(=O)OC1CCC(C(C)(C)C)CC1 (stereo not drawn),inactive,
CC/C=C\CCOC(=O)c1ccccc1,inactive,
CCCCCCCCCCCCCCCCN(C)C,,-2.6% [at 5.95 µM]
CC[C@@]1(c2ccccc2)NC(=O)N(C)C1=O,inactive,
Cc1cc(O)c(Cl)cc1C,inactive,
C[C@@H]1CC[C@@]2(OC1)O[C@H]1C[C@H]3[C@@H]4CC[C@H]5C[C@@H](O)CC[C@]5(C)[C@H]4CC(=O)[C@]3(C)[C@H]1[C@@H]2C,,11.4% [at 5.95 µM]
NS(=O)(=O)c1cc2c(cc1C(F)(F)F)NCNS2(=O)=O,inactive,
CCN(CC)CC,inactive,
COc1ccc2cc(CCC(C)=O)ccc2c1,inactive,
CC(=O)OC/C=C(/C)CCC=C(C)C,inactive,
CCCCN1C(=O)c2ccccc2C1=O,inactive,
Cc1ccc2ccccc2n1,inactive,
